# According to PubChem BioAssay AID570 (The Scripps Research Institute Molecular Screening Center, 2006):
# Hit rate of the full screen: of about 65,000 compounds, about 45 (0.07%) were called active. The list comes from a sample in which actives are over-represented; it also holds similar structures and randomly drawn compounds. A number with no mark means an inactive call.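 Rule for the calls: active = inhibition above the mean of compound-free control plate wells plus 3 SD (cut at about 14% in these data); inactive = the rest.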
# Molecular target: Collagenase 3 (Homo sapiens) (UniProt P45452)
# Assay: human MMP13 inhibitors, primary screen, biochemical, FRET peptide cleavage (AID 570);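 note: 0% = DMSO wells and 100% = wells with reference MMP-13 inhibitor after basal subtraction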
# Settings: MMP-13 fTHP FRET cleavage, Mca fluorescence; at 4 µM; active compounds read high
row,Compound,inhibition
1,Cc1ccc(C(=O)CSc2nnc(Cn3nnc4ccccc43)n2C)cc1,7.7%
2,O=C1C(C=NCC2CCCO2)=C(O)c2ccccc21 (configuration not stated),3.3%
3,Cc1ccccc1CSc1nnc(-c2cccnc2)n1N,4.9%
4,COc1ccc(CN2CN(C(C)C)CSC2=S)cc1,1%
5,CC(C)c1ccc(-c2nn[nH]n2)cc1,0.3%
6,CCc1c(C)nc(N2CCN(Cc3ccccc3)CC2)[nH]c1=O,-7.8%
7,Nc1nonc1-c1noc(-c2ccc(Br)o2)n1,-4.4%
8,CN1CCN(c2cc(=O)n(-c3ccc(Cl)cc3)c(=O)[nH]2)CC1,0.4%
9,CN(Cc1ccccc1)Cc1ccccc1F,0.3%
10,C=CCSc1nnc(Cn2c(=O)sc3ccccc32)n1C,-10.7%
11,CCOC(=O)CNC(=O)CSc1nnc(-c2cccc(OC)c2)n1CC,3.6%
12,COc1ccc2c(c1)OC(O)(C(F)(F)C(F)F)CC2=O (configuration not stated),4.3%
13,Cc1noc(C)c1CSc1nc2cc(S(=O)(=O)N3CCOCC3)ccc2o1,-0.9%
14,CCC(C)NC(=O)N[C@@H](CCSC)C(=O)O (some centres not stated),1.5%
15,CCOc1ccc(OCC)c(NC(=O)CN(C)S(=O)(=O)c2cccc3nsnc23)c1,-2.8%
16,CCOC(=O)C(CCOc1cccc(CC)c1)C(=O)OCC,4.3%
17,CC(=O)NC(C)(C)C1CC=C(C)/C(=N\O)C1 (configuration not stated),4.1%
18,COC(=O)c1ccc(CSc2nc3ccccc3c(=O)n2-c2cccc(OC)c2)o1,-1.5%
19,COc1ccc(C2=NOC(C(=O)NCc3ccco3)C2)cc1OC (configuration not stated),1.2%
20,CN(C)CCOC(=O)C(c1ccccc1)C1(O)CCCC1 (configuration not stated),3.8%
21,O=C(Nc1ccc(Cl)cn1)c1cnn2cccnc12,-1.1%
22,Cc1ccc(-c2noc(CSc3nnc(-c4ccccc4)n3C)n2)cc1,7.2%
23,Cc1nonc1OCCn1nnnc1N,-19.6%
24,O=C(CSc1n[nH]c(-c2cccnc2)n1)Nc1ccnc2ccccc12,-1.2%
25,O=C(O)C1CCN(S(=O)(=O)N2CCOCC2)CC1,-0.5%
26,O=C(Cn1cnc2c(cnn2-c2ccccc2)c1=O)NCc1ccccc1,-2%

row,Compound,inhibition
1,CNC(=O)CSc1nnnn1-c1ccc(C)cc1C,1.5%
2,Cc1nc(CNS(=O)(=O)c2cccnc2)cs1,2.4%
3,Cc1ccsc1CNn1cnnc1SCc1ccccc1F,9.3%
4,COc1ccc(C2C(C(=O)N3CCN(c4ccc(OC)cc4)CC3)c3ccccc3C(=O)N2C)cc1 (configuration not stated),2.8%
5,Cc1nc2ccccc2c2oc(C(=O)NCC3CCCO3)cc12 (configuration not stated),-8.8%
6,O=C(Nc1ccc2c(c1)OCCO2)C1CCCN(c2ncccn2)C1 (configuration not stated),4.5%
7,O=c1nc2s/c(=C\c3ccco3)c(=O)n2nc1Cc1ccccc1,0.1%
8,Cc1cccc2cc(CN(Cc3nnnn3Cc3ccccc3)C3CCCC3)c(=O)[nH]c12,-8.4%
9,CCn1cc(C(=O)N2CC=C(c3ccccc3)CC2)c(=O)c2ccc(C)nc21,0.8%
10,COc1ccc(CC(=O)c2ccc(O)cc2O)cc1OC,2%
11,COc1ccccc1OCCC(=O)OCC(=O)NC(=O)NC(C)(C)C,3.7%
12,CCC1CCCCN1C(=O)Nc1cccc(NC(=O)N2CCCCC2CC)c1 (configuration not stated),-2.3%
13,CCN1C(=O)/C(=C\N2CCN(c3cccc(Cl)c3)CC2)SC1=S,4.2%
14,CN(c1ccccc1)c1ccc(/C=c2\s/c(=C(/C#N)C(=O)C(C)(C)C)n(Cc3ccco3)c2=O)cc1,15.4% (active)
15,Cc1nc(NC(CC(C)C)C(=O)O)c2nc(C)oc2n1 (configuration not stated),0%
16,COc1cc(Cl)c(S(=O)(=O)n2cnc(C)c2)cc1Cl,-1%
17,CCOC(=O)c1ccc(-n2c(C)nc3c(cnn3-c3ccccc3C)c2=O)cc1,7.5%
18,COc1ccccc1N(C(=O)Cn1nnc2ccccc21)C(C(=O)NCc1ccco1)c1ccc(C)o1 (configuration not stated),7.4%
19,COC(=O)c1ccc(NC(=O)CSc2nnc(Cc3cccn3C)n2-c2ccc(F)cc2)cc1,-0.2%
20,O=C(NCCCN1CCN(c2ccccc2F)CC1)C1CCC(=O)N1C1CCCCC1 (configuration not stated),1.3%
21,O=c1ccn(Cc2ccccc2Cl)cc1,0.5%
22,CCOC(=O)N1CCN(C(=O)C2CCN(S(C)(=O)=O)CC2)CC1,-0.8%
23,CCOC(=O)c1cc2occc2n1CC(=O)NC1CCC(C)CC1 (configuration not stated),4.9%
24,CC12CN3CC(C)(CN(C1)C3c1ccc(Cl)cc1Cl)C2=O (configuration not stated),6.8%
25,CCCc1nc2c3cnn(-c4cccc(Cl)c4)c3ncn2n1,-4.1%
26,CCOc1ccc(C(=O)Nc2ccncc2)cc1,3.1%

row,Compound,inhibition
1,Cc1cccc(NC(=O)CN2CCCN(S(=O)(=O)c3ccc(Br)s3)CC2)c1,-0.8%
2,COc1cccc(-n2cc3c(c2-c2ccccc2)c(=O)n(C)c(=O)n3C)c1,-1.8%
3,COc1cccc(-c2nnc(N(C)C(=O)c3ccno3)s2)c1,-8.4%
4,OCc1n[nH]c(CO)n1,-2.9%
5,CC(NC(=O)c1ccco1)C(=O)Nc1nc(-c2ccccn2)cs1 (configuration not stated),1.6%
6,O=c1[nH]c(=O)n(Cc2ccco2)c2c1C(C(F)(F)F)(C(F)(F)F)N=C(c1ccco1)N2,-3.7%
7,COc1ccc(Cn2nnc3c(=O)[nH]c(C4CCN(C(=O)c5ccccc5Cl)CC4)nc32)cc1,7.2%
8,CCCOC(=O)c1[nH]c2c(c1C)C(=O)CC(c1cc(OC)c(OC)c(OC)c1)C2 (configuration not stated),0.2%
9,FC(F)(F)c1cc(-c2cccs2)nc(NCc2ccco2)n1,-3.9%
10,COc1ccccc1N1CCN(C(=O)c2cn(-c3ccccc3)nc2-c2cccnc2)CC1,-5.4%
11,Cc1cc(C)c(C#N)c(SCc2ccc3c(c2)OCO3)n1,3.3%
12,CC(C)N1C(=O)C2C(C(=O)NC3CCCCC3)C3C=CC2(O3)C1C(=O)NC1CCCC1 (configuration not stated),-2.8%
13,CC(C)(C)c1cc(CN2CCN(CCC#N)CC2)cc(C(C)(C)C)c1O,-0.2%
14,COc1ccc(CNC2CCCCC2)cc1,5.3%
15,COc1ccc(-c2nnn(Cc3nc(N)nc(N4CCCCC4)n3)n2)cc1,7.6%
16,Cc1noc(COc2ccccc2OCC(O)CNC(C)(C)C)n1 (configuration not stated),-0.8%
17,OC(COc1cccc2ccccc12)CN1CCN(c2ccccn2)CC1 (configuration not stated),0.9%
18,COc1ccc(S(=O)(=O)N2CCCCC2)cc1Br,3.3%
19,O=C(NCCN1C(=O)C2C3C=CC(C3)C2C1=O)Nc1ccccn1 (configuration not stated),7.3%
20,CCC(=O)Nc1cccc(NC(=O)c2cccnc2)c1,-1.1%
21,CCOC(=O)N1CCN(C(=O)CNC(=O)Cc2ccc(Cl)cc2)CC1,-1.6%
22,COc1ccc(NC(=O)CN2CCN(S(=O)(=O)c3ccc(F)cc3)CC2)cc1Cl,-15.6%
23,O=C(CN(CC1CCCO1)C(=O)CNS(=O)(=O)c1ccccc1)NCc1ccccc1 (configuration not stated),-0.3%
24,Cc1cc(/C=N/n2cnnc2)c(C)n1-c1ccc2ncccc2c1,-12%
25,CCc1nnc(NC(=O)CSc2nnc(Cc3ccccc3)n2-c2ccc(OC)cc2)s1,3.3%
26,Cn1c(Cc2csc(N)n2)nnc1SC/C=C/c1ccccc1,6.2%

row,Compound,inhibition
1,CCOC(=O)[C@H]1CCC[C@@H](NS(=O)(=O)c2ccc(NC(C)=O)cc2)C1,0%
2,C=CCn1c(COc2ccccc2C)nnc1SCC(=O)O,5.1%
3,COc1ccccc1CNC(=O)C1CCCN(S(=O)(=O)c2cccc3cccnc23)C1 (configuration not stated),2.1%
4,Cc1cc(C(F)(F)F)n2ncc(-c3ccccc3)c2n1,3.8%
5,c1nc(COc2nsnc2N2CCOCC2)cs1,2.5%
6,O=C(C1CCN(S(=O)(=O)c2cccs2)CC1)N1CCCCCC1,6.3%
7,Cc1ccc(S(=O)(=O)Cn2nnnc2CN2CCN(Cc3ccc4c(c3)OCO4)CC2)cc1,-3.7%
8,CSCCC(NC(N)=O)C(=O)N(C)CC(=O)Nc1ccc(C)cc1 (configuration not stated),-2.4%
9,CCN1CCN(Cc2nc3c(c(=O)n(C)c(=O)n3C)n2CC(=O)c2ccccc2)CC1,-8.7%
10,O=C1Nc2c(Br)cc(Br)cc2C1(O)N1CCOCC1 (configuration not stated),-2.4%
11,COc1ccc(-n2nnc3c(=O)n(CC(=O)OCc4ccccc4)cnc32)cc1,1.8%
12,CN(CCCC(=O)Nc1nccs1)S(=O)(=O)c1ccc(Cl)cc1,6%
13,CC(C)(C)c1ccc(C(=O)CSc2ncn[nH]2)cc1,1.3%
14,Cn1c(/C(C#N)=C2/CCCCCN2)nc2ccccc21,12.4%
15,Cc1ccc(Cc2cncc(O)c2)cc1S(=O)(=O)O,1.3%
16,O=C(Nc1cccc(C(=O)N2CCCC2)c1)c1ccccc1,-0.2%
17,C=CCC(NCCCO)c1cccc(OC)c1OC (configuration not stated),-1.4%
18,CCCC(C(=O)N1CCOCC1)N1C(=O)C2C3C=CC(C3)C2C1=O (configuration not stated),4.6%
19,CCC(C)Sc1nnc(-c2c[nH]c3ccccc23)n1CCOC (configuration not stated),6.4%
20,COC(=O)c1c(-c2ccc(C)cc2)csc1N,-8.5%
21,Cn1c(=O)c2c(nc(Br)n2CCSc2nc3ccccc3o2)n(C)c1=O,0.1%
22,CC(C)(C)c1csc(NC2=NS(=O)(=O)c3ccccc32)n1,0.2%
23,O=C(NCCN1CCOCC1)[C@H](Cc1ccccc1)N1C(=O)c2ccccc2C1=O,0.6%
24,CCOc1ccccc1C(=O)NCc1ccco1,3.2%
